The list is not random: actives were taken first. Their share in the collection is about 19%.
TDP1 cell CPT: qHTS for Inhibitors of human tyrosyl-DNA phosphodiesterase 1 (TDP1): qHTS in cells in presence of CPT. chicken DT40 Tdp1-/-;hTDP1 cells + 20 nM CPT, ATP luminescence, 48 h. Potency, µM (highest dose often 46.2 µM), for inactives: top-dose activity change, negative = growth inhibition, actives largely listed as inhibitors. 420,000 compounds, 12% hits; note: nearly all actives have a fitted effect of over 55% in size
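Chicken DT40 Tdp1-/- cells stably complemented with human TDP1 were seeded at 400 cells/well in medium containing 20 nM camptothecin, exposed to pin-transferred compounds, and grown at 37 °C for at least 48 hr. Viability was read as ATP luminescence.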
HT1080-NT tox: qHTS for induction of synthetic lethality in tumor cells producing 2HG: qHTS for the HT-1080-NT fibrosarcoma cell line; HT-1080-NT fibrosarcoma viability, CellTiter-Glo ATP luminescence, 48 h; Potency, µM (highest dose often 46.1 µM), for inactives: at the highest dose activity, negative = less viability, most hits filed as cytotoxic; 360,000 compounds, 1.6% hits; AID 686970, 2013;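 note: NT is the 2HG producing partner of a matched IDH1 knockdown line; 0% = DMSO-treated cells and -100% = media-only wells without cells; nearly all actives have a fitted effect of over 55% in size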
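Viability by CellTiter-Glo luminescence after 48 h compound exposure at 37C of HT-1080-NT cells (750/well, RPMI, 5% FBS). % activity scaled between DMSO wells and medium-only wells, then curve-fitted and categorized by curve class.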
TDP1 cell noCPT: qHTS for Inhibitors of human tyrosyl-DNA phosphodiesterase 1 (TDP1): qHTS in cells in absence of CPT; DT40 Tdp1-/- hTDP1 cells, no CPT, ATP luminescence, 48 h; Potency, µM (doses to about 46.2 µM), inactives show top-dose activity change, negative = growth inhibition, most hits filed as inhibitors; 420,000 compounds, 15% hits; AID 686978, 2013; note: nearly all actives have a fitted effect of over 55% in size
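Chicken DT40 Tdp1-/- cells stably complemented with human TDP1 were seeded at 400 cells/well with DMSO in place of 20 nM camptothecin. After compound pinning, cells grew at least 48 hr at 37 °C; viability read by CellTiter-Glo luminescence.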
HT1080 IDH1KD tx: qHTS for induction of synthetic lethality in tumor cells producing 2HG: qHTS for the HT-1080-IDH1KD cell line; HT-1080 IDH1 knockdown viability, ATP luminescence, 48 h; Potency, µM (titrated, usually from 46.1 µM), for the others: top-dose activity, negative = toxicity, hits mostly cytotoxic; 360,000 compounds, 2% hits; AID 686971, 2013;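 note: 0% = DMSO wells and -100% = cell-free medium wells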
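Luminescent ATP read-out (CellTiter-Glo, 10 min at room temperature) after 48 h compound exposure at 37 °C gave viability of IDH1-knockdown HT-1080 cells. Activity was normalised to DMSO and cell-free wells, then fitted as concentration-response curves.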
KB-V1 cytotox: qHTS assay for MDR1-selective chemotherapeutics: Primary screen using the drug-selected MDR subline cells KB-V1 | KB-V1 MDR cells viability, CellTiter-Glo, 72 h | Potency, µM (titrated, usually from 46.1 µM), usual class: cytotoxic | 400,000 compounds, 3.4% hits | AID 1347076, 2019; note: nearly all actives have a fitted effect of over 60% in size
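Potencies derive from concentration-effect curves fitted to normalized luminescence (CellTiter-Glo) of KB-V1 cells treated for 72 h at 37 degrees C in phenol-red-free DMEM containing 10% FBS.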
KB-3-1 tox: qHTS assay for MDR1-selective chemotherapeutics: Primary screen using the parental adenocarcinoma cell KB-3-1; KB-3-1 viability, CellTiter-Glo ATP luminescence, 72 h; AID 1347075, 2019; 400,000 compounds, 1.4% hits; Potency, µM (doses to about 46.1 µM), usual class: cytotoxic; note: nearly all actives have a fitted effect of over 60% in size
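Cells are dispensed, compounds pinned in, plates held at 37 °C for 72 h, then CellTiter-Glo is added and luminescence read after 10 minutes. Cell line: parental KB-3-1 in phenol-red-free DMEM, 10% FBS.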
Numbers without * were called inactive; i = inactive; ? = inconclusive; nt = no result given; [ ] = another dose, or the depositor's remark. Calls come from the whole dose curve; as a rule, active = well fitted curve in the direction sought with a large enough effect; inconclusive = small, poorly fitted or top-dose-only effect, or another doubt; inactive = no such curve, though single readings can be large; an effect the other way counts as inactive or inconclusive. Unless noted, % is set by controls: 0 for no effect and ±100 for the full control effect; potency is the fitted concentration of half-maximal effect.

SMILES	TDP1 cell CPT	HT1080-NT tox	TDP1 cell noCPT	HT1080 IDH1KD tx	KB-V1 cytotox	KB-3-1 tox
Cc1ccc(Cn2c(C)c3cnn(CC(=O)NC4CCCC4)c(=O)c3c2C)cc1	?	10.2%	?	14.8%	i	i
CCCCC(Sc1ccc2nnc(-c3ccccn3)n2n1)C(=O)O (configuration not stated)	17.5%	nt	-1.1%	nt	?	?
O=C1N[C@@H](c2ccccc2)COC(=O)[C@@H](Cc2ccc(F)cc2)C/C=C\C[C@@H]1CC(=O)N(CCO)Cc1ccccc1	14.6µM*	-11.7%	13µM*	-2.6%	i	?
C=CCc1ccc(OCCCCN2CC(C)CC(C)C2)c(OC)c1 (configuration not stated)	16.4µM*	-0.8%	20.6µM*	-5.6%	i	i
Cc1c(CCO)sc[n+]1CCc1ccccc1	?	nt	6.8%	nt	i	i
CCCCCCCCCCCCCCCC[N+](C)(C)CCN(Cc1ccc(OC)cc1)c1ncccn1	4.04µM*	16.4µM*	2.55µM*	18.4µM*	i	?
CC1CCN(c2nc3ccc(C(=O)NCc4ccccc4Cl)cc3s2)CC1	?	nt	20.6µM*	nt	i	i
COc1ccc(C(=O)NC23CC4CC(CC(C4)C2)C3)cc1	-2.5%	1.3%	-10.0%	2.1%	i	?
CC(C)CCNC(=O)C1CCN(C(=O)N2CCOc3ccc(Cl)cc32)CC1	25.9µM*	nt	?	nt	i	i
C=CCN(CC=C)S(=O)(=O)c1ccc2nsnc2c1	-17.6%	-3.8%	-28.1%	-21.2%	i	i
COc1ccccc1C1=NOC(Cn2c(NCC3CCCO3)nc3c2c(=O)n(C)c(=O)n3C)C1 (configuration not stated)	-2.5%	-2.4%	?	8.3%	?	i
O=C1CC(NCc2ccc3c(c2)OCO3)C(=O)N1Cc1ccc2c(c1)OCO2 (configuration not stated)	3.2%	-6.8%	-11.1%	2.6%	i	i
COc1ccccc1C(=O)NCC(=O)N1CCN(C/C=C/c2ccccc2)CC1	?	-2.8%	?	8.2%	8.2µM*	i
COc1ccc(CNC(=O)C2(CC3CC(c4ccccc4)=NO3)CCN(C(=O)OC(C)(C)C)CC2)cc1 (configuration not stated)	?	0.0%	?	7.2%	i	i
COc1cc(OC)c(OC)cc1/C=C/C(=O)OCC(=O)Nc1c(C)n(C)n(-c2ccccc2)c1=O	?	3.4%	1.03µM*	5.5%	i	i
Cc1c(C(=O)Nc2cccc(C#N)c2)sc2nc3n(c(=O)c12)CCCCC3	16.4µM*	nt	13µM*	nt	i	i
CC1CCN(c2nc3ccc(C(=O)NCc4ccc(Cl)cc4)cc3s2)CC1	?	nt	?	nt	i	i
Cc1oc(-c2ccccc2Cl)nc1CSCC(=O)N1CCCC1	?	-19.0%	13µM*	?	?	?
Cc1ccc(C)c(CN2C(=O)CSc3ccc(C(=O)N4CCCC4)cc32)c1	?	-2.7%	?	-4.7%	i	i
O=C(COc1ccccc1C(=O)NCc1ccncc1)Nc1ccc(Br)cc1	-17.0%	-28.6%	-27.1%	-17.7%	?	i
Nc1ccc(/C=C/c2ccnc3ccccc23)c(N)c1	10µM*	nt	?	nt	i	i
c1ccc(-c2noc(-c3cccnc3NCc3ccco3)n2)cc1	?	nt	-11.9%	nt	i	i
CCCCCCC[n+]1ccc(/C=C/c2c(C)[nH]c3ccccc23)c2ccccc21	1.26µM*	nt	1.26µM*	nt	?	8.2µM*
CCOc1ccccc1OCc1nn2c(COc3ccccc3)nnc2s1	15.8µM*	7.0%	12.6µM*	5.9%	i	i
COc1cccc(C(C(=O)NC2CCCC2)N(C(=O)CNC(=O)c2ccco2)c2cccnc2)c1 (configuration not stated)	0.6%	-0.4%	-9.8%	6.1%	i	i
SMILES	TDP1 cell CPT	HT1080-NT tox	TDP1 cell noCPT	HT1080 IDH1KD tx	KB-V1 cytotox	KB-3-1 tox
CCC(C)Sc1ccc([C@H]2N[C@@](C)(C(=O)OC)[C@H]3C(=O)N(CC)C(=O)[C@@H]23)cc1OC (some centres not stated)	?	11.8%	?	4.1%	i	i
NC[C@@H]1O[C@H](c2ccccc2)Cc2c1ccc(O)c2O	6.68µM*	nt	9.44µM*	nt	nt	nt
CCCCOC(=O)c1ccc(NC(=O)c2ccc3c(c2)CCN3S(=O)(=O)c2ccccc2)cc1	5.8µM*	nt	7.31µM*	nt	nt	nt
Cc1cc([N+](=O)[O-])c2ccccc2c1NS(=O)(=O)c1ccccc1	5.7%	?	-21.9%	-15.9%	i	i
O=C(CSC1=NS(=O)(=O)c2ccccc21)Nc1ccccc1	1.84µM*	-1.8%	2.59µM*	-1.7%	i	14.6µM*
CC(Oc1ccc(Br)cc1)C(=O)NNC(=O)CCN1CCN(c2ccccc2)CC1 (configuration not stated)	?	3.5%	?	1.9%	i	i
CSC1=NC2(CC(c3ccccc3)Oc3cc(O)ccc32)CC(C)(C)N1 (configuration not stated)	23.1µM*	-15.5%	20.6µM*	-17.9%	i	i
COc1ccc(-c2noc(-c3ccccc3C(=O)Nc3cccnc3)n2)cc1	?	-11.1%	?	-8.6%	?	i
Cc1cc(C)cc(NS(=O)(=O)c2ccc3[nH]cc(C(=O)NCc4ccco4)c(=O)c3c2)c1	11.6µM*	2.59µM*	14.6µM*	5.17µM*	i	7.31µM*
CCOC(=O)c1ccc(NC(=O)c2ccc3c(c2)CCN3S(=O)(=O)c2ccc(Cl)cc2)cc1	7.31µM*	nt	?	nt	i	i
Cc1cc(N2CCN(c3ccc(F)cc3)CC2)nc2cc(O)ccc12	23.1µM*	-12.2%	14.6µM*	-5.1%	?	i
[O-][n+]1c2ccccc2c2n1CCCN=C2c1ccc(Cl)cc1	?	-6.5%	-20.8%	-13.3%	i	i
CCCCN1CC(COCc2ccccc2)Oc2cccc(Oc3ccccc3)c2S1(=O)=O (configuration not stated)	?	-5.9%	18.4µM*	-1.3%	i	?
O=C1CN(C(=O)Cn2ncc(Cl)c(Cl)c2=O)c2ccccc2N1	7.31µM*	4.61µM*	8.2µM*	4.11µM*	?	?
CCOc1ccc(NC(=O)Nc2ccc3nsnc3c2)cc1	?	4.9%	?	13.4%	i	i
N#Cc1cc2c(nc1SCc1ccncc1)CCC2	18.4µM*	?	?	?	i	i
O=C(N[C@@H]1c2ccccc2C2(CCN(Cc3c(O)ccc4ccccc34)CC2)[C@H]1O)c1ccccc1	-11.5%	nt	-23.8%	nt	nt	nt
Cc1ccc(OC(C)C(=O)N2CCCc3ccccc32)cc1 (configuration not stated)	?	0.4%[9.24 µM]	25.9µM*	-17.9%	i	i

Screening results from PubChem.
